Inconclusive results are not listed. Calls of active or inactive are those of the source. Calls come from the whole dose curve; as a rule, active = well fitted curve in the direction sought with a large enough effect; inconclusive = small, poorly fitted or top-dose-only effect, or another doubt; inactive = no such curve, though single readings can be large; an effect the other way counts as inactive or inconclusive.
Experiments:
[1] = molecular target: ATP-dependent 6-phosphofructokinase (Trypanosoma brucei brucei) (UniProt O15648); experiment: qHTS Assay to Find Inhibitors of T. brucei phosphofructokinase: hit validation (AID 492961);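 note: luminescence reports ADP formed as PFK phosphorylates fructose-6-phosphate with ATP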; details: T. brucei PFK, ADP-Glo luminescence; series mostly up to 24.3 µM
How it was run: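 Reaction: 0.1 M triethanolamine pH 8.0, 5 mM MgCl2, F6P 0.5 mM, ATP 0.1 mM, PFK 1.25 nM, 45 min RT. Read-out: ADP-Glo luminescence. Analysis: concentration-response fits, classed by r2 and efficacy.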

[2] = S16 Schwann cell PMP22 intronic element firefly luciferase assay (AID 624032); details: S16 rat Schwann cells, PMP22 element FLuc, 24 h; series mostly up to 25.7 µM; note: nearly all actives have a fitted effect of over 30% in size
How it was run: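 Rat S16 Schwann cells stably carrying a PMP22 intronic element-driven Fluc reporter were seeded overnight, then exposed to compounds for 24 h at 37 °C. Luminescence was normalized to PTC124 (positive control) and DMSO (0% activity).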

CP192 = experiment: qHTS profiling for inhibitors of Plasmodium falciparum proliferation (AID 504749); note: nearly all actives have a fitted effect of over 60% in size; details: P. falciparum in erythrocytes, SYBR Green DNA, 72 h; series mostly up to 28.7 µM
How it was run: (§1)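 Quantitative HTS: compounds pinned into medium, infected erythrocytes added (0.3% parasitemia, 2.5% hematocrit), 72 h culture at 37 C under 5% CO2. Saponin/Triton lysis with SYBR Green I, overnight RT, then fluorescence read.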

CP266 = experiment: as above; details: P. falciparum in erythrocytes, SYBR Green DNA, 72 h; series mostly up to 28.7 µM
How it was run: as §1

AS120 = experiment: as above; details: P. falciparum in erythrocytes, SYBR Green DNA, 72 h; series mostly up to 28.7 µM
How it was run: as §1

ATS189 = experiment: as above; details: P. falciparum in erythrocytes, SYBR Green DNA, 72 h; series mostly up to 12.8 µM
How it was run: as §1

CP185 = experiment: as above; details: P. falciparum in erythrocytes, SYBR Green DNA, 72 h; series mostly up to 12.8 µM
How it was run: as §1

CP194 = experiment: as above; details: P. falciparum in erythrocytes, SYBR Green DNA, 72 h; series mostly up to 12.8 µM
How it was run: as §1

CP203 = experiment: as above; details: P. falciparum in erythrocytes, SYBR Green DNA, 72 h; series mostly up to 12.8 µM
How it was run: as §1

CP237 = experiment: as above; details: P. falciparum in erythrocytes, SYBR Green DNA, 72 h; series mostly up to 12.8 µM
How it was run: as §1

CP238 = experiment: as above; details: P. falciparum in erythrocytes, SYBR Green DNA, 72 h; series mostly up to 12.8 µM
How it was run: as §1

CP247 = experiment: as above; details: P. falciparum in erythrocytes, SYBR Green DNA, 72 h; series mostly up to 12.8 µM
How it was run: as §1

CP265 = experiment: as above; details: P. falciparum in erythrocytes, SYBR Green DNA, 72 h; series mostly up to 12.8 µM
How it was run: as §1

CP291 = experiment: as above; details: P. falciparum in erythrocytes, SYBR Green DNA, 72 h; series mostly up to 12.8 µM
How it was run: as §1

CP305 = experiment: as above; details: P. falciparum in erythrocytes, SYBR Green DNA, 72 h; series mostly up to 12.8 µM
How it was run: as §1

CP335 = experiment: as above; details: P. falciparum in erythrocytes, SYBR Green DNA, 72 h; series mostly up to 12.8 µM
How it was run: as §1

DIV30 = experiment: as above; details: P. falciparum in erythrocytes, SYBR Green DNA, 72 h; series mostly up to 12.8 µM
How it was run: as §1

P94_40 = experiment: as above; details: P. falciparum in erythrocytes, SYBR Green DNA, 72 h; series mostly up to 12.8 µM
How it was run: as §1

TAB109 = experiment: as above; details: P. falciparum in erythrocytes, SYBR Green DNA, 72 h; series mostly up to 12.8 µM
How it was run: as §1

TAB113 = experiment: as above; details: P. falciparum in erythrocytes, SYBR Green DNA, 72 h; series mostly up to 12.8 µM
How it was run: as §1

Measured: Potency

Sequence of ATP-dependent 6-phosphofructokinase (Trypanosoma brucei brucei) (O15648 whole entry, looked up): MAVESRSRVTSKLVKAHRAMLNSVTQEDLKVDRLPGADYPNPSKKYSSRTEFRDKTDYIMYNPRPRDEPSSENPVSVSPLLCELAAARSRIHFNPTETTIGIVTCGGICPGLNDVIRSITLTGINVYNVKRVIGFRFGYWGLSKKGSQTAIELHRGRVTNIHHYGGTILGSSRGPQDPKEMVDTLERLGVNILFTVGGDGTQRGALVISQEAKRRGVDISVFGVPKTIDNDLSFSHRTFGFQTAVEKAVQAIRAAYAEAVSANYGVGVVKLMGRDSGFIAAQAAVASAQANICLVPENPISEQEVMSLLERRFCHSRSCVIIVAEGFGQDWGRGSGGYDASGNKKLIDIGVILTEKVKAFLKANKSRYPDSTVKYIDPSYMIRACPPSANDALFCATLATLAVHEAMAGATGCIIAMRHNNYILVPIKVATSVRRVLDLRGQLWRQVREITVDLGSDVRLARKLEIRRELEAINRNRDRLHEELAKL

CN(C)CC/C=C1\c2ccccc2CSc2ccccc21
inactive: [1] | [2] | CP192 | CP266

C[N+](C)(C)CC(O)CC(=O)O (stereo not given)
inactive: all assays above

O=C(Cc1cccs1)NC1C(=O)N2C(C(=O)[O-])=C(C[n+]3ccccc3)CSC12 (stereo not given)
not listed: [1]
inactive: all other assays above

CC(C)N1CCN(c2ccc(OC[C@@H]3CO[C@@](Cn4cncn4)(c4ccc(Cl)cc4Cl)O3)cc2)CC1
not listed: CP192 | CP266
inactive: all other assays above

C[C@@H]1CCC[C@H](C)N1NC(=O)c1ccc(Cl)c(S(N)(=O)=O)c1
inactive: all assays above

CN1[C@@H]2CC[C@H]1CC(OC(=O)[C@@H](O)c1ccccc1)C2 (stereo not given in full)
not listed: [2]
inactive: all other assays above

— PubChem BioAssay (NCATS)
